Common to all, as to test: NCI-60 one-dose screen, 48 h (100 = growth as untreated, 0 = no growth, -100 = all killed)
Holding throughout (conditions): 10 µM unless noted

Assay [1] has as its system NCI-H23 lung.
Assay [2] deals with NCI-H226 lung.
Assay [3] relates to NCI-H322M lung.
In assay [4] the test system is HOP-62 NSCLC.
Assay [5] has as its system NCI-H460 lung.
The test system of assay [6] is HOP-92 NSCLC.
Assay [7] has as its system NCI-H522 lung.
The subject of assay [8] is A549/ATCC NSCLC.
Assay [9] deals with 786-0 renal.
Assay [10] has as its system DU-145 prostate.
Assay [11] deals with K-562 leukemia.
Assay [12] deals with MALME-3M melanoma.
Assay [13] has as its system MDA-MB-231 breast.
The subject of assay [14] is RXF 393 renal.
Assay [15] deals with SF-268 CNS.
Assay [16] concerns SF-295 CNS.
In assay [17] the test system is UACC-257 melanoma.
In assay [18] the test system is M14 melanoma.
For assay [19], the system named is SF-539 CNS.

The panel holds about 83,000 compounds, 20% with a hit somewhere; the sample as a whole holds those more often.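 48-hour exposure, single concentration, 96-well plates; percent growth endpoint where 0 means no net growth. Active: below 10.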 A number with no mark means an inactive call. Active and inactive are the calls of the source.

`CN(C)CCCCNc1ccc(NCCCCN(C)C)c2c1C(=O)c1c(O)ccc(O)c1C2=O`: the growth was -68.5% (active) in [1]; 102% in assay [2]; 56.1% in assay [3]; 69.4% in [4]; -79.1% (active) in assay [5]; 40.6% in assay [6]. Moreover, the growth was -77.9% (active) in assay [7]; -82.9% (active) in assay [8]; -75.1% (active) in assay [9]; 58.3% in assay [10]; -54.5% (active) in [11]; 130% in [12]. In addition, the growth in assay [13] was -78.2% (active); in assay [14] it was -96% (active); in [15], 76.2%; in [16], -81.5% (active); in assay [17], 99.5%; in [18] it was -63.3% (active).

As for `CCCCS(=O)(=O)Oc1ccc(-c2nc(C)c(C(=O)OCC)s2)cc1C=O`, the growth in [1] was 84%; in [2], 87.1%; in assay [3], 86.7%; in [4], 68.4%; in assay [5] it was 58.7%; in assay [6], 69.5%. The growth in [7] is 58.3%; in assay [8], 101%; in assay [9], 74.4%; in [10], 61.4%; in assay [11], 13.7%; in assay [12], 75.1%. For the same compound, the growth was 76.7% in assay [13]; 79.3% in [15]; 67.5% in [16]; 58% in assay [19]; 96.2% in assay [17].

In the case of `C=C1C(=O)O[C@H]2[C@H]1CC/C(COC(=O)/C=C\C(=O)NCc1ccc(Cn3c(=O)sn(CCCI)c3=O)cc1)=C\CC[C@@]1(C)O[C@@H]21`, the growth in assay [1] is -72.1% (active); in assay [2], -77% (active); in [3], 17.3%; in assay [4], -36% (active); in assay [5], -79.1% (active); in assay [6], -68.6% (active). Further, the growth in [7] is -56.1% (active); in assay [8], -0.92% (active); in assay [9] it was -76.9% (active); in [10] it was -90.4% (active); in assay [11] it was -10.1% (active); in [12], -94.2% (active). Besides, the growth in assay [13] is -83.3% (active); in assay [15], -81.7% (active); in assay [16] it was 58%; in assay [19], -98.7% (active); in assay [17] it was -53.7% (active).

Turning to `N=C(N)c1ccc(-c2ccc(-c3ccc(Cl)c(Cl)c3)o2)cc1`, the growth in assay [1] is 45.4%; in assay [2], 90.5%; in assay [3] it was -23% (active); in assay [4], 42.3%; in assay [5] it was -68.8% (active); in assay [6], 58.9%. In addition, the growth in assay [7] was 57.7%; in assay [8], -6.23% (active); in assay [9], -91.1% (active); in [10], 3.63% (active); in assay [11], -30.2% (active); in assay [12] it was 53.6%. Further, the growth in assay [13] was -61% (active); in assay [14], 60.2%; in assay [15], 73.1%; in assay [16], -80% (active); in assay [19], -89.1% (active); in [17] it was 84.5%. The growth in assay [18] was 11.8%.

For `NC(N)=N/N=C(/c1ccccc1)c1ccc(N)cc1`, the growth in assay [1] is 101%; in [2] it was 89.6%; in [3] it was 91.2%; in [4], 100%; in assay [5], 110%; in assay [6], 92.8%. The growth is 88.5% in [7]; 99.5% in [8]; 105% in assay [9]; 116% in assay [10]; 113% in assay [11]; 122% in assay [12]. The growth in assay [13] was 103%; in assay [14] it was 108%; in [15], 115%; in [19], 103%; in assay [17], 92.7%; in [18], 104%.

As for `CCCCCCCC/C=C\CCCCCCCC(=O)Oc1cccc2cccnc12`, the growth is 105% in assay [1]; 97% in [2]; 97.6% in assay [3]; 96.4% in assay [4]; 96.1% in [5]; 236% in assay [6]. The growth in assay [7] was 71%; in assay [8], 101%; in assay [9] it was 105%; in [10], 78.5%; in [11], 73.9%; in [12], 117%. Besides, the growth in assay [13] is 106%; in [14], 47.6%; in assay [15] it was 90.8%; in assay [19] it was 102%; in assay [17] it was 2.81% (active); in [18], 90.3%.

With `Cc1c(C(N)=O)sc2nc(C)n(/N=c3\scc(-c4ccccc4)n3Cc3ccccc3)c(=O)c12`, the growth was 20.5% in assay [1]; 30.9% in assay [2]; 35.4% in assay [3]; 24.2% in [4]; 7.46% (active) in assay [5]; -19.1% (active) in assay [6]. Further, the growth in assay [7] was 24.9%; in assay [8], 0% (active); in assay [9], 50.7%; in assay [10] it was 42.2%; in assay [11] it was 8.42% (active); in [12] it was 60.5%. In addition, the growth in assay [13] is 43%; in assay [14], -5.46% (active); in assay [15], 21.3%; in assay [19], 22.2%; in assay [17] it was 4.85% (active); in [18], 36.4%.

On to `COc1ccc(OC)c(/C=C2\COc3ccc(O)cc3C2=O)c1`, for which the growth in [1] was 104%; in [2], 98.5%; in assay [3], 92.3%; in assay [4] it was 108%; in [5], 101%; in assay [6], 93.7%. For the same compound, the growth in assay [7] is 38%; in assay [8], 101%; in assay [9], 96.4%; in assay [10] it was 107%; in [11], 9.33% (active); in assay [12], 81.9%. For the same compound, the growth in assay [13] is 98.3%; in assay [15] it was 99.2%; in [16], 102%; in assay [19], 90.5%; in assay [17], 99.4%.

Take `O[C@H]1CO[C@H]2[C@@H]1OC[C@@H]2Oc1ccc(Nc2ccnc(Nc3ccc(O[C@H]4CO[C@H]5[C@@H]4OC[C@@H]5O)c(Cl)c3)n2)cc1Cl`: the growth in assay [1] was -1.73% (active); in assay [2], 4.09% (active); in assay [3], -4.12% (active); in [4], -28.9% (active); in assay [5] it was 1.27% (active); in assay [6], -20% (active). In addition, the growth in assay [7] is -4.53% (active); in assay [8] it was 21.7%; in assay [9] it was 24.7%; in [10], 7.26% (active); in assay [11], 5.05% (active); in assay [12], 13.2%. Also, the growth was 21.8% in assay [13]; 16.4% in assay [15]; 7.74% (active) in assay [16]; 8.89% (active) in assay [19]; 31.8% in assay [17].

The values above are taken from PubChem BioAssay (NCI).
